We go through 50 molecules from ChEMBL document CHEMBL3433997, “St. Jude Leishmania screening dataset” (2016).

What all share (assay type): functional
Experiment [1] addresses Solute carrier family 2, facilitated glucose transporter member 1 (Homo sapiens) (UniProt P11166). Nature of the experiment: ST_JUDE_LEISH: Cytotoxicity at 2uM final concentration against transgenic Leishmania Mexicana promastigotes LmGLUT1 that are glucose transport deficient and complemented with the human glucose transporter GLUT1. Activity is measured by DNA content using SYBR green in vitro.

The target in experiment [2] is Hexose transporter 1 (Plasmodium falciparum) (UniProt O97467). The experiment is described as follows: ST_JUDE_LEISH: Cytotoxicity at 2uM final concentration against transgenic Leishmania Mexicana promastigotes LmPfHT that are glucose transport deficient and complemented with the Plasmodium falciparum hexose transporter. Activity is measured by DNA content using SYBR green in vitro.

The target of experiment [3] is Glucose transporter (Leishmania mexicana) (UniProt O61059). Nature of the experiment: ST_JUDE_LEISH: Cytotoxicity at 2uM final concentration against transgenic Leishmania Mexicana promastigotes LmGT2 that are glucose transport deficient and complemented with the L. Mexicana glucose transporter 2. Activity is measured by DNA content using SYBR green in vitro.

Chain of Solute carrier family 2, facilitated glucose transporter member 1 (Homo sapiens) (P11166 whole entry): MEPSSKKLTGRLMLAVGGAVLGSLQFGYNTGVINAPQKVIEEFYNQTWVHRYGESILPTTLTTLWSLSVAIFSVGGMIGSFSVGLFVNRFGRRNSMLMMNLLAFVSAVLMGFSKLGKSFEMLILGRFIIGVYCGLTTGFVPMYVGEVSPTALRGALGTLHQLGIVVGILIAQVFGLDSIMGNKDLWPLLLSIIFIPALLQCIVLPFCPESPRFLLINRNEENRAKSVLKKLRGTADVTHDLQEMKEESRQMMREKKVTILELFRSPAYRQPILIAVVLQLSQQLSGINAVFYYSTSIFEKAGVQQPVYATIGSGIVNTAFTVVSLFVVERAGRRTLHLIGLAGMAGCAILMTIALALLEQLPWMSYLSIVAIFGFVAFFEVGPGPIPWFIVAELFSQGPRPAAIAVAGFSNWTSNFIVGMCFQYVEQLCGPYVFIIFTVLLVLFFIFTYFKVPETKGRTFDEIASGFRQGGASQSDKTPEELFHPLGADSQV

By inhibition is commonly meant the drop in the measured response relative to a control, in per cent. Regarding `CCOC(=O)c1nc(-c2ccccc2)[nH]c1NC(=S)NC1CCCCC1`, the inhibition is -0.61% in experiment [1], -0.88% in experiment [2] and -6.59% in experiment [3].

In the case of `COCCNCc1cccc(-c2ccccc2CN(C(=O)c2ccc3c(c2)OCO3)c2ccc(OC)cc2)c1`, the inhibition is 4.69% in experiment [1], 4.93% in experiment [2] and 3.25% in experiment [3].

Regarding `Cc1c(CNCCCNc2cc(=O)c3ccccc3[nH]2)sc(C(F)F)c1Br`, the inhibition in experiment [1] was -0.36%; in experiment [2] it was -0.4%; in experiment [3] it was -1.09%.

Turning to `Cc1cccc2nc(-c3cccc(-c4ccc(NC(=O)C5CCN(C)CC5)cc4)c3)[nH]c12`, the inhibition in experiment [1] is 5.38%; in experiment [2], 2.27%; in experiment [3], 7.2%.

As for `CCc1sc(CN(CCCNc2cc(=O)c3ccccc3[nH]2)Cc2sc(CC)c(Br)c2-c2ccsc2)c(-c2ccsc2)c1Br`, the inhibition in experiment [1] amounted to 3.98%; in experiment [2], 4.16%; in experiment [3] it was 5.33%.

In the case of `CCCCCN1CCCN(Cc2cccc(NC(=O)c3ccc(Cl)c(Cl)c3)c2)CC1`, the inhibition in experiment [1] is -3.68%; in experiment [2] it was 0.02%; in experiment [3] it was 2.58%.

Turning to `CC1(C)NC(N)=NC(=N)N1OCCCOc1cc(Cl)cc(Cl)c1`, the inhibition in experiment [1] came out at 4.4%; in experiment [2], 7.49%; in experiment [3], 2.47%.

As for `CC(Cc1ccc(NC(=O)c2ccc(CNCCc3ccccc3)cc2)cc1)NCCc1cccc(Cl)c1` (stereo not given), the figures for the inhibition in experiment [1], in experiment [2] and in experiment [3] were 68.9%, 36% and 4.52%, respectively.

As for `COc1cc(C2=NN(S(=O)(=O)c3c(C)cc(C)cc3C)CCCC2)ccc1Cl`, the inhibition in experiment [1] worked out at 4.03%; in experiment [2], 3.46%; in experiment [3], 3.33%.

Regarding `CNC(=O)C1Cc2c([nH]c3ccc(Cl)cc23)C2(CCN(CCc3ccccc3)CC2)N1` (stereo not given), the inhibition was 3.32% in experiment [1], 0.71% in experiment [2] and -2.87% in experiment [3].

Regarding `NC1=NC(c2ccccc2)N(OCc2ccccc2)C(N)=N1` (stereo not given), the inhibition in experiment [1] worked out at 0.52%; in experiment [2], 0.08%; in experiment [3] it was 0.06%.

As to `O=C(Nc1cccc(-c2cccc(-c3nc4cc(C(F)(F)F)ccc4[nH]3)c2)c1)Nc1ccc(F)c(F)c1F`, the figures for the inhibition in experiment [1], in experiment [2] and in experiment [3] were -0.38%, -0.91% and 0.55%, respectively.

On to `CC1(C)N=C(N)N=C(N)N1c1ccc2ccccc2c1`, for which the inhibition in experiment [1] came to 3.26%; in experiment [2], 3.3%; in experiment [3], 4.01%.

As for `Cc1cccc2nc(-c3ccc(-c4cccc(CN5CCC(CCN6CCCCC6)CC5)c4)s3)[nH]c12`, the inhibition is -0.21% in experiment [1], 0.87% in experiment [2] and -3.24% in experiment [3].

For `COc1ccc(CN2CCCN(Cc3cccc(C(=O)Nc4ccc(C)c(F)c4)c3)CC2)cc1`, the inhibition in experiment [1] was 0.27%; in experiment [2], -1.26%; in experiment [3], 1.49%.

As for `CC1CCN(Cc2ccc(NC(=O)c3cc4ccc5cccnc5c4[nH]3)cc2)CC1`, the figures for the inhibition in experiment [1], in experiment [2] and in experiment [3] were 7.7%, 7.81% and 7.77%, respectively.

`COc1ccc(NC(=O)/C=C/c2ccccc2Cl)cc1OCCN1CCC(N(C)C)CC1`: the values for the inhibition in experiment [1], in experiment [2] and in experiment [3] were 2.23%, 1.6% and 1.83%, respectively.

On to `O=C(Nc1ccc2c(c1)CCNCC2)Nc1ccc2ccccc2c1`, for which the values for the inhibition in experiment [1], in experiment [2] and in experiment [3] were 11.1%, 8.46% and 9.36%, respectively.

As to `COc1c(CCNCCCCNCCc2cc(Cl)c3ccccc3c2OC)cc(Cl)c2ccccc12`, the values for the inhibition in experiment [1], in experiment [2] and in experiment [3] were 102%, 100% and 105%, respectively.

For `Oc1cccc(CCNCCCCCCNCCc2ccc(Cl)cc2)c1`, the inhibition in experiment [1] amounted to 2.27%; in experiment [2] it was 2.44%; in experiment [3], 2.3%.

As to `Cn1nc(C(F)(F)F)cc1-c1ccc(C(=O)Nc2ccc3c(c2)CNCC3(C)C)s1`, the inhibition worked out at 4.85% in experiment [1], 0.03% in experiment [2] and 2.34% in experiment [3].

In the case of `COc1ccccc1C1CCN(C2CCC(NC(=O)/C=C/c3cc(F)cc(F)c3)CC2)CC1` (stereo not given), the results for the inhibition in experiment [1], in experiment [2] and in experiment [3] were -1.84%, -1.17% and -2.6%, respectively.

Regarding `CCN(CC)CCN(Cc1ccc(-c2ccc(C(F)(F)F)cc2)cc1)C(=O)Cn1cc(CCCc2cccc(F)c2F)c(=O)c2ccccc21`, the values for the inhibition in experiment [1], in experiment [2] and in experiment [3] were 4.03%, 3.93% and 4.35%, respectively.

Take `Cc1ccccc1C1CCN(C2CCC(NC(=O)/C=C/c3ccc(C(F)(F)F)cc3)CC2)CC1` (stereo not given): the inhibition in experiment [1] turned out to be 0.43%; in experiment [2], 1.57%; in experiment [3], 1.85%.

`O=C(N[C@@H](CC1CCCCC1)C(=O)NCCN1CCOCC1)c1ccc(O)c(-c2ccc(Cl)c(Cl)c2)c1`: the figures for the inhibition in experiment [1], in experiment [2] and in experiment [3] were -0.52%, 1.41% and 0.27%, respectively.

Turning to `Cc1ccc(-c2nc(Nc3ccncc3)c3ccccc3n2)s1`, the inhibition in experiment [1] was determined as 5.34%; in experiment [2], 3.16%; in experiment [3] it was 0.88%.

With `Cc1ccc(C(C#N)c2ccc3c(C(F)(F)F)cc(C(F)(F)F)nc3n2)cc1` (stereo not given), the inhibition amounted to 1.88% in experiment [1], 2.44% in experiment [2] and 4.34% in experiment [3].

Consider `CN(CCCc1c[nH]c2ccccc12)CC1CCN(C(=O)/C=C/c2ccc(Cl)c(Cl)c2)CC1`, for which the inhibition was -3.42% in experiment [1], -1.25% in experiment [2] and -1.38% in experiment [3].

In the case of `COc1cc(F)c2ncc(Cl)c([C@@H](O)CN3CCC(NCc4cc5c(cn4)OCCO5)CC3)c2c1`, the inhibition in experiment [1] amounted to 9.42%; in experiment [2], 8.83%; in experiment [3], 5.13%.

With `COc1ccc(Nc2nc(NCc3cccnc3)cc(-c3ccc(OC)cc3)n2)cc1`, the inhibition in experiment [1] was -0.44%; in experiment [2] it was 0.66%; in experiment [3], -0.82%.

Regarding `CCCCCCCCNc1c2ccc(Cl)cc2nc2ccc(OC)cc12`, the inhibition turned out to be 7.33% in experiment [1], 7.51% in experiment [2] and 5.8% in experiment [3].

In the case of `Cc1cc(C2CCN(CCCCNC(=O)c3ccc(-c4ccc(C#N)cc4)cc3)CC2)c(C)cc1OCCO`, the inhibition in experiment [1] stood at 10%; in experiment [2], 12.3%; in experiment [3], 9.78%.

As to `COc1cc(Cn2ccc3c4c(N)nc(N)nc4ccc32)cc(OC)c1OC`, the inhibition turned out to be 86.3% in experiment [1], 83.5% in experiment [2] and 73.1% in experiment [3].

Regarding `COc1cc2c(C3CCN(CC4CCN(C(=O)/C=C/c5ccc(Cl)c(Cl)c5)CC4)CC3)c[nH]c2cn1`, the values for the inhibition in experiment [1], in experiment [2] and in experiment [3] were 2.4%, -0.95% and -0.88%, respectively.

For the molecule `O=C(Nc1ccc(-c2cccc(-c3nc4ccccc4[nH]3)c2)cc1)Nc1ccc(Cl)c(Cl)c1`, the inhibition in experiment [1] is -0.46%; in experiment [2], 0.83%; in experiment [3] it was 0.9%.

Turning to `CC1(C)NC(N)=NC(=N)N1OCCCCOc1ccc(Cl)cc1C1CCCCC1`, the inhibition in experiment [1] is 18%; in experiment [2], 26.4%; in experiment [3], 11.5%.

For `Cc1cc(Br)c(OCCCON2C(=N)N=C(N)NC2(C)C)c(Br)c1`, the results for the inhibition in experiment [1], in experiment [2] and in experiment [3] were 2.66%, 4.88% and 1.2%, respectively.

As to `CN(C)c1ccc2c(c1)Sc1cc(N(C)C)ccc1N2C(=O)c1cccc(C(=O)O)c1`, the inhibition in experiment [1] was -1.08%; in experiment [2], -0.19%; in experiment [3], 7.43%.

`Cc1cc(C)cc(Oc2c(C(F)(F)F)oc3c(CN4CC(C)OC(C)C4)c(O)ccc3c2=O)c1` (stereo not given): the inhibition is -0.42% in experiment [1], -1.36% in experiment [2] and 1.31% in experiment [3].

Turning to `Cc1cccc2nc(-c3cccc(-c4cccc(CN5CCN(c6ccncc6)CC5)c4)c3)[nH]c12`, the values for the inhibition in experiment [1], in experiment [2] and in experiment [3] were 1.34%, 0.76% and 0.37%, respectively.

As for `COc1ccc(-c2cccc(NC(=O)c3cccc(C#N)c3)c2)cc1CN1CCCC1`, the inhibition in experiment [1] worked out at 12.1%; in experiment [2] it was 15.9%; in experiment [3], 5.27%.

Take `CC1CN(c2ccc(NC(=O)c3ccc(F)cc3)cc2)CCN1Cc1cccc(F)c1` (stereo not given): the inhibition in experiment [1] was 3.88%; in experiment [2], 2.84%; in experiment [3], 4.01%.

In the case of `O=C(Nc1cccc(F)c1)N1CCC(NS(=O)(=O)c2ccc(Br)cc2)CC1`, the inhibition in experiment [1] stood at 4.47%; in experiment [2], 4%; in experiment [3] it was 2.63%.

Take `COc1cc(/C=C/C(=O)NC2CCC(N3CCC(c4ccccc4C)CC3)CC2)cc(OC)c1` (stereo not given): the inhibition in experiment [1] was -0.75%; in experiment [2] it was -0.16%; in experiment [3], 0.77%.

With `CCCNCc1ccc(-c2ccc(CN(CCOC)C(=O)c3cccc(C#N)c3)cc2)nc1`, the inhibition came to 1.66% in experiment [1], 1.45% in experiment [2] and 3.74% in experiment [3].

For the molecule `COc1cccc(OC(C)(C)c2nc(N[C@@H](C)c3ccccc3)c3cn[nH]c3n2)c1`, the values for the inhibition in experiment [1], in experiment [2] and in experiment [3] were 1.92%, -1.84% and -1.65%, respectively.

Regarding `NCc1ccc(-c2ccc3c(N)nccc3c2)cc1`, the inhibition in experiment [1] is -3.43%; in experiment [2], 0.57%; in experiment [3], 0.41%.

In the case of `N#Cc1cccc(NC(=O)NC2CCN(CCCCCNC(=O)C3CC3c3ccc(Cl)c(Cl)c3)CC2)c1` (stereo not given), the inhibition in experiment [1] amounted to 0.56%; in experiment [2], 0.42%; in experiment [3] it was 1.85%.

As to `c1csc(-c2ccc3c(c2)CC(NCc2c[nH]c4cnccc24)C3)c1` (stereo not given), the inhibition in experiment [1] turned out to be 4.86%; in experiment [2], 5.34%; in experiment [3], 5.84%.

Consider `O=c1c(Br)ccccc1Br`, for which the values for the inhibition in experiment [1], in experiment [2] and in experiment [3] were 1.2%, 3.16% and 2.97%, respectively.
